Source: PubChem BioAssay (National Center for Advancing Translational Sciences (NCATS))
ClpP mod = qHTS Assay for Activators of ClpP; Potency, µM (highest dose often 57.5 µM); actives 1.9% (n = 340,000); purified B. subtilis ClpP, FRET peptide cleavage, 20 min; ATP-dependent Clp protease proteolytic subunit (Bacillus subtilis (strain 168)), P80244; active means well fitted falling curve with a large enough effect; inconclusive means small, poorly fitted or top-dose-only effect; inactive means no such curve, though single readings can be large or run the other way; further: the source files actives as falling curves though it sought activators and does not explain the sign; nearly all actives have a fitted effect of over 65% in size
Target sequence (P80244 whole entry, looked up): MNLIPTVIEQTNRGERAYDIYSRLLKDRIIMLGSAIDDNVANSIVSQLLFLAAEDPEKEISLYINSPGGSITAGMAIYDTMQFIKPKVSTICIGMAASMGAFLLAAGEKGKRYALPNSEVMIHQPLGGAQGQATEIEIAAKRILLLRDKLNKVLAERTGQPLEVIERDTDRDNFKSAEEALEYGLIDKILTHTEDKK
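ClpP 10 microg/mL final, pH 8 Tris/KCl buffer with BSA, glycerol, Tween-20; compound pinned in; FRET-FV substrate; RT 20 min; Ex320/Em430; ΔFRET vs ADEP 5.8 microM, DMSO, no enzyme.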
TDP1 inh = inhibitors of human tyrosyl-DNA phosphodiesterase TDP1; Q9NUW8; recombinant TDP1, AlphaScreen DNA substrate cleavage; AID 485290; Potency, µM (top dose mostly 130 µM), most hits filed as inhibitors; actives 0.28% (n = 350,000); further: nearly all actives have a fitted effect of over 40% in size
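Steps: enzyme plus compound, 15 min RT; add biotin/phosphotyrosine-FITC oligonucleotide (15 nM final), react 5 min; add donor/acceptor beads (10 ug/ml final), 10 min; read AlphaScreen. Tdp1 at 1 nM final.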
DT40 TDP1 CPT = DT40-hTDP1 cell growth loss with CPT | chicken DT40 Tdp1-/-;hTDP1 cells + 20 nM CPT, ATP luminescence, 48 h | Potency, µM (titrated, usually from 46.2 µM), actives largely listed as inhibitors | AID 686979 | actives 12% (n = 420,000); further: nearly all actives have a fitted effect of over 55% in size
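Chicken DT40 Tdp1-/- cells stably complemented with human TDP1 were seeded at 400 cells/well in medium containing 20 nM camptothecin, exposed to pin-transferred compounds, and grown at 37 °C for at least 48 hr. Viability was read as ATP luminescence.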
TDP1 cell noCPT = qHTS for Inhibitors of human tyrosyl-DNA phosphodiesterase 1 (TDP1): qHTS in cells in absence of CPT | AID 686978, 2013 | Potency, µM (doses to about 46.2 µM), actives largely listed as inhibitors | actives 15% (n = 420,000) | DT40 Tdp1-/- hTDP1 cells, no CPT, ATP luminescence, 48 h; further: nearly all actives have a fitted effect of over 55% in size
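Growth kinetics read by CellTiter-Glo luminescence after ≥48 hr at 37 °C. Cells: DT40 Tdp1-/- stably carrying human TDP1, 400 per well, compound exposure in the absence of CPT (DMSO vehicle).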
Each line names hits and unclear results; the compound was inactive in the other large screens; ! = not active in a repeat. In the library only some 17% were active in any assay of this set; here they are far more common. Unless noted, the call rests on the fitted dose curve; in most records, active means well fitted curve in the direction sought with a large enough effect; inconclusive means small, poorly fitted or top-dose-only effect, or another doubt; inactive means no such curve, though single readings can be large; an effect the other way counts as inactive or inconclusive.

Cc1ccc(NC(=O)CSc2n[nH]c(-c3ccccn3)n2)cc1	DT40 TDP1 CPT 5.8µM (no result: ClpP mod)
Cc1ccc(C(O)c2ncc(-c3ccc4ccccc4c3)[nH]2)cc1 (centres undefined)	DT40 TDP1 CPT inconclusive, TDP1 cell noCPT inconclusive (no result: TDP1 inh)
COc1ccc2[nH]c3c(c2c1)CCN1C(=O)C(CC(=O)NC/C=C(\C)CCC=C(C)C)C[C@H](C(=O)N(C(C)C)C(C)C)[C@@]31C (some centres undefined)	DT40 TDP1 CPT inconclusive, TDP1 cell noCPT 18.4µM
COc1ccc(NC(=O)CN2C(=O)C(c3ccccc3)=NC23CCC(C)CC3)cc1Cl (centres undefined)	DT40 TDP1 CPT inconclusive, TDP1 cell noCPT inconclusive
Cc1cccn2c(=O)c3cc(C#N)c(=NC(=O)c4ccco4)n(Cc4ccco4)c3nc12	TDP1 cell noCPT inconclusive (no result: ClpP mod, TDP1 inh)
Cc1cc(N2CCN(C(=O)/C=C/C(=O)O)CC2)c2ccccc2n1	none (no result: TDP1 inh)
COc1ccc(-n2ncc(C(=O)N3CCOCC3)c2C2CCN(C(=O)OC(C)(C)C)CC2)cc1	none
Cc1nc2c(OCc3ccc(OC(F)F)cc3)cccn2c1N(C)C(=O)CCC1CCCC1	DT40 TDP1 CPT 13µM, TDP1 cell noCPT 10.3µM (no result: TDP1 inh)
CC1(C)Cc2c(C#N)c(N3CCN(C(=O)c4ccco4)CC3)nc(-c3ccco3)c2CS1	ClpP mod inconclusive, TDP1 cell noCPT inconclusive
CC1CCN(CCOCCOc2ccccc2-c2ccccc2)CC1	DT40 TDP1 CPT 23µM, TDP1 cell noCPT inconclusive
CC(=O)Nc1ccc(-c2ccnc3c2CC(C)(C(=O)NCc2ccco2)O3)cc1 (centres undefined)	DT40 TDP1 CPT 1.5µM, TDP1 cell noCPT 1.2µM (no result: TDP1 inh)
CC(=O)c1cn(CCOc2cc(C)ccc2C)c2ccccc12	DT40 TDP1 CPT 3.7µM, TDP1 cell noCPT 4.1µM (no result: ClpP mod, TDP1 inh)
Cc1ccccc1N=Cc1cccc(O)c1O	DT40 TDP1 CPT inconclusive, TDP1 cell noCPT 10µM
OC1(c2ccc(Cl)cc2)CCN(Cc2cn[nH]c2-c2ccccc2)CC1	DT40 TDP1 CPT 16µM, TDP1 cell noCPT 15µM (no result: ClpP mod)
C/C(=N\NC(=O)COc1ccccc1)c1cccs1	ClpP mod 25µM
CC(C)OC(=O)NS(=O)(=O)c1cccc([N+](=O)[O-])c1	none
Cc1ccccc1Cn1c2ccccc2c2cnn(CC(=O)NCC(C)c3ccccc3)c(=O)c21 (centres undefined)	ClpP mod inconclusive, DT40 TDP1 CPT inconclusive
CNC(=O)c1ccsc1NC(=O)c1coc2ccccc2c1=O	DT40 TDP1 CPT inconclusive, TDP1 cell noCPT 18µM (no result: TDP1 inh)
CCc1cccc(CC)c1NC(=O)c1c(C)oc2ccc(O)c(CN3CCCC3)c12	DT40 TDP1 CPT inconclusive, TDP1 cell noCPT inconclusive
Nc1nonc1-c1nc2ccccc2n1CC(=O)N/N=C/c1ccc(-c2cccc(C(=O)O)c2)o1	TDP1 inh 14µM (no result: ClpP mod)
COc1cc(C(C)=O)ccc1OCC(=O)OCCCOC(=O)COc1ccc(C(C)=O)cc1OC	none
COc1ccc(/C=N/N(C)C2=NCCN2)c(OC)c1OC	none (no result: TDP1 inh)
CCOC(=O)C1CCCN(c2cc(C)nc3cc(-c4ccc(F)cc4)nn23)C1 (centres undefined)	ClpP mod inconclusive, DT40 TDP1 CPT 23µM, TDP1 cell noCPT 23µM
CC(=O)NO	DT40 TDP1 CPT inconclusive, TDP1 cell noCPT 1.7µM!
O=C(NCc1ccco1)c1cc([N+](=O)[O-])cc([N+](=O)[O-])c1	DT40 TDP1 CPT inconclusive, TDP1 cell noCPT inconclusive
O=C(COC(=O)CN1C(=O)C(=O)c2ccccc21)OCN1C(=O)c2ccccc2C1=O	DT40 TDP1 CPT inconclusive, TDP1 cell noCPT inconclusive
CN1CCN(c2nc3ccccc3nc2C(C#N)C(=O)OC2CCCCC2)CC1 (centres undefined)	DT40 TDP1 CPT 29µM, TDP1 cell noCPT inconclusive
O=C(c1cnccn1)N1CCC2(CCCN(c3ccccn3)C2)CC1	none (no result: ClpP mod, TDP1 inh)
CC(C)(C)OC(=O)N1CCC(c2c(C(=O)N3CCN(C(=O)c4ccco4)CC3)cnn2-c2cccc(F)c2)CC1	DT40 TDP1 CPT inconclusive, TDP1 cell noCPT inconclusive
Cc1ccc(Cc2c(C)nc3nc(SCC(=O)NCc4ccco4)nn3c2C)cc1	DT40 TDP1 CPT 3.3µM, TDP1 cell noCPT 4.6µM
Cc1cccc(N2CCN(Cc3nnc(-c4ccccc4C)o3)CC2C)c1 (centres undefined)	DT40 TDP1 CPT 13µM, TDP1 cell noCPT inconclusive
Cc1ccc(C(=O)COC(=O)C(CC(C)C)NC(=O)C2CCC(C)CC2)cc1 (centres undefined)	DT40 TDP1 CPT inconclusive, TDP1 cell noCPT inconclusive (no result: TDP1 inh)
O=C(COc1ccc(F)cc1)N1CCCCCCC1	none (no result: ClpP mod, TDP1 inh)
COc1cc(NC(=O)CN2C(=O)c3ccccc3S2(=O)=O)cc(OC)c1	none
CN(Cc1ccc(C(C)(C)C)cc1)C(=O)C1CCN(C(=O)Nc2ccccc2)CC1	DT40 TDP1 CPT inconclusive, TDP1 cell noCPT 23.1µM (no result: ClpP mod)
COc1ccccc1CCNS(=O)(=O)c1ccc(N2CCCCS2(=O)=O)cc1	DT40 TDP1 CPT 23µM, TDP1 cell noCPT 21µM
COc1cc(C(CCN2CCCC(C)C2)c2c(OC)cc(OC)c3c(C)cc(=O)oc23)cc(OC)c1OC (centres undefined)	none (no result: ClpP mod, DT40 TDP1 CPT, TDP1 cell noCPT)
COCCOC(=O)N1CCCCC1c1cc(C(=O)Nc2cccc3c2CCCC3)no1 (centres undefined)	DT40 TDP1 CPT 3.7µM, TDP1 cell noCPT 4.6µM (no result: TDP1 inh)
COc1ccccc1S(=O)(=O)Cc1ccc(C(=O)N2CCCC2)o1	none
Cc1ccc(C(=O)Nc2nc(=O)[nH]s2)cc1	none (no result: ClpP mod)
CC(CCc1ccc(O)cc1)N1CCOc2c(O)cc(-c3nc4ccccc4s3)cc2C1 (centres undefined)	DT40 TDP1 CPT 18µM, TDP1 cell noCPT 16µM (no result: ClpP mod, TDP1 inh)
O=C(CSCc1cnn(-c2ccccc2)c1-n1cccc1)NCc1ccc(F)cc1	DT40 TDP1 CPT inconclusive, TDP1 cell noCPT inconclusive
COc1ccccc1N1CCN(C(=O)c2cc3cc(F)ccc3[nH]2)CC1	DT40 TDP1 CPT inconclusive, TDP1 cell noCPT 23µM (no result: ClpP mod, TDP1 inh)
COC(=O)c1c(NC(C)=O)c2c3c(sc2n1Cc1cc(C)ccc1C)CCCC3	none
CCN(CC)S(=O)(=O)c1cccc(C(=O)N[C@H](C(=O)Nc2nc3ccc(F)cc3s2)C(C)C)c1	DT40 TDP1 CPT 16µM, TDP1 cell noCPT 15µM
CCCN(CCC)Cc1cc(=O)oc2cc(OC)ccc12	DT40 TDP1 CPT inconclusive, TDP1 cell noCPT inconclusive (no result: TDP1 inh)
COc1ccc(/C=C/C(=O)NC(=S)NNC(=O)c2ccco2)cc1	DT40 TDP1 CPT 15µM, TDP1 cell noCPT 21µM
O=C(NCc1ccc(F)cc1)C1CCCN(c2ncnc3onc(-c4ccc(F)cc4)c23)C1 (centres undefined)	DT40 TDP1 CPT 21µM, TDP1 cell noCPT 16µM
c1ccc(C2Oc3ccccc3C3CC(c4cccs4)=NN32)cc1 (centres undefined)	DT40 TDP1 CPT inconclusive, TDP1 cell noCPT 16.4µM
